Results published in the OligoGym collection.

How the values were obtained:
Assay in all cases: pooled miR-30 sensor sort-seq; sequence = guide strand
Conditions in all cases: shRNA
PPM1E = biological target: PPM1E
PPM1J = biological target: PPM1J
PQLC1 = biological target: PQLC1
PRB2 = biological target: PRB2
PRKAR1B = biological target: PRKAR1B
PRDM11 = biological target: PRDM11
PREB = biological target: PREB
Note: reference of the scale not given here.

## TTTGGATTAAACCTGAATCTGT
PPM1E
  sensor-assay potency score (higher = more potent): -0.682

## TATTTGTGTGAGATCTAGGTAG
PPM1E
  sensor-assay potency score (higher = more potent): 0.201

## TACTCCTGTAACACTCCTCCGA
PPM1J
  sensor-assay potency score (higher = more potent): -0.279

## TTCCGGACAATGATGGCCCTGC
PPM1J
  sensor-assay potency score (higher = more potent): 0.189

## TTACATTTAAGAATTGAGCCAT
PPM1E
  sensor-assay potency score (higher = more potent): 0.639

## AAGTCCAGGAAGGACCGCCTGG
PQLC1
  sensor-assay potency score (higher = more potent): -1.26

## TCGAGAACTTCGGGACTTGTTG
PRB2
  sensor-assay potency score (higher = more potent): -0.988

## TCTAGGATGGAGACCTTGCTGA
PRKAR1B
  sensor-assay potency score (higher = more potent): -0.482

## TTGATCAACGACATAGAAGTTG
PRKAR1B
  sensor-assay potency score (higher = more potent): -0.313

## AACTCCTCGTACATCTTGCGTT
PRKAR1B
  sensor-assay potency score (higher = more potent): -1.1

## TATAACAGTCTCCCCAGCGATG
PRKAR1B
  sensor-assay potency score (higher = more potent): -1.57

## TCCGACAATAATCTCATCCAAA
PRDM11
  sensor-assay potency score (higher = more potent): -1.56

## TAAGGGTAGACTACCTAGGAAC
PREB
  sensor-assay potency score (higher = more potent): -1.26

## TTGATGTGCCTGGAAGCGCAGG
PREB
  sensor-assay potency score (higher = more potent): -0.963

## TAATTCTGCCTGGAGCTCCCGA
PRDM11
  sensor-assay potency score (higher = more potent): -0.672

## TTCTTTATGCCTGTCTTGGCGG
PREB
  sensor-assay potency score (higher = more potent): -0.991

## TTCGGGACTTGCTGCCTCCTTG
PRB2
  sensor-assay potency score (higher = more potent): -0.944

## TGTTGTTGCACACTGACTGTAG
PRDM11
  sensor-assay potency score (higher = more potent): 0.562

## AAAGTCTGTCTGCACCGCCTGC
PREB
  sensor-assay potency score (higher = more potent): -1.08

## ATCGGAGCTAAAGTCTGTCTGC
PREB
  sensor-assay potency score (higher = more potent): -0.682

## TTGTTGTTGCACACTGACTGTA
PRDM11
  sensor-assay potency score (higher = more potent): -0.0431

## TACACCTCGGCACTCACGCCTC
PRKAR1B
  sensor-assay potency score (higher = more potent): -1.12

## TTCTGCAGTGGATCGGAGCTAA
PREB
  sensor-assay potency score (higher = more potent): 0.0919

## TAAGCATGTCTAATTCTGCCTG
PRDM11
  sensor-assay potency score (higher = more potent): -0.386

## TTTCTTCTTCTTAGCTTGGGGG
PRDM11
  sensor-assay potency score (higher = more potent): -0.807

## AGGAGATCGAGAACTTCGGGAC
PRB2
  sensor-assay potency score (higher = more potent): -1.14

## TTGGGACTTGTTGTCTCCTTGT
PRB2
  sensor-assay potency score (higher = more potent): -0.258

## TTTCTCTCCATCTTCAAACTGG
PRKAR1B
  sensor-assay potency score (higher = more potent): -0.327

## TTCCTTCTCCAGCTTCTCGAAG
PRKAR1B
  sensor-assay potency score (higher = more potent): -1.27

## TAAAGTCTGTCTGCACCGCCTG
PREB
  sensor-assay potency score (higher = more potent): -0.668

## TTTTCTTCTTCTTAGCTTGGGG
PRDM11
  sensor-assay potency score (higher = more potent): -0.102

## TTGCACACTGACTGTAGGCGTC
PRDM11
  sensor-assay potency score (higher = more potent): -0.555

## TCCATCTTCAAACTGGACGGGC
PRKAR1B
  sensor-assay potency score (higher = more potent): -0.749

## TTCGTGGGCTTTGAACTCCAGA
PREB
  sensor-assay potency score (higher = more potent): -1.33

## TTCACTGACATCGAGGCAGGAG
PREB
  sensor-assay potency score (higher = more potent): 0.301

## TAACGCTGAATGTTCCTCTTGA
PRKAR1B
  sensor-assay potency score (higher = more potent): 0.692
